# Assay outcomes from PubChem BioAssay.
# GoLoco inh red: qHTS Assay for Inhibitors of RGS12 GoLoco Motif Activity (Red Fluorophore). Guanine nucleotide-binding protein G(i) subunit alpha-1 (Homo sapiens), P63096. Gai1:RGS12 GoLoco peptide FP, rhodamine, 10 min. Potency, µM (series often up to 61.6 µM), for the others: at the highest dose activity, negative = inhibition, most hits filed as inhibitors. 230,000 compounds, 0.44% hits. AID 880, 2007; active = well fitted inhibition curve with a large enough effect, not every such curve was filed as active; inactive = no such curve, though single readings can be large or run the other way; note: potency is the fitted concentration of half-maximal effect; % is set by controls: 0 for no effect and ±100 for the full control effect; nearly all actives have a fitted effect of over 30% in size
# Target sequence (P63096 whole entry, looked up): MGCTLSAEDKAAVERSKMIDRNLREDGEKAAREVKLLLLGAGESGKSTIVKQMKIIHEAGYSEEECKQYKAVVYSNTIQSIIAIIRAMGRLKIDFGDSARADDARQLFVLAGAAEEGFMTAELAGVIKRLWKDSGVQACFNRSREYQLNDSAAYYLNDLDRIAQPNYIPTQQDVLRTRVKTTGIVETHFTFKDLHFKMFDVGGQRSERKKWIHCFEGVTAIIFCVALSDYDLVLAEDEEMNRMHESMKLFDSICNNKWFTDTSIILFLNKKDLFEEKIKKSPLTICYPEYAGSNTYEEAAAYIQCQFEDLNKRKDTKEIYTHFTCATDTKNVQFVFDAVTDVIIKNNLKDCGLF
# KDM4E inh: qHTS Assay for Inhibitors of Human Jumonji Domain Containing 2E (JMJD2E) | Potency, µM (series often up to 57.1 µM), without a hit: top-dose activity change, negative = inhibition, most hits filed as inhibitors | 230,000 compounds, 1.6% hits | Lysine-specific demethylase 4E (Homo sapiens), B2RXH2 | JMJD2E catalytic domain, FDH-coupled NADH fluorescence (FDH is formaldehyde dehydrogenase);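 note: potency is the fitted concentration of half-maximal effect; 0% = wells with enzyme and -100% = buffer wells without enzyme; nearly all actives have a fitted effect of over 50% in size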
# Target sequence (B2RXH2 1-337 limits assumed): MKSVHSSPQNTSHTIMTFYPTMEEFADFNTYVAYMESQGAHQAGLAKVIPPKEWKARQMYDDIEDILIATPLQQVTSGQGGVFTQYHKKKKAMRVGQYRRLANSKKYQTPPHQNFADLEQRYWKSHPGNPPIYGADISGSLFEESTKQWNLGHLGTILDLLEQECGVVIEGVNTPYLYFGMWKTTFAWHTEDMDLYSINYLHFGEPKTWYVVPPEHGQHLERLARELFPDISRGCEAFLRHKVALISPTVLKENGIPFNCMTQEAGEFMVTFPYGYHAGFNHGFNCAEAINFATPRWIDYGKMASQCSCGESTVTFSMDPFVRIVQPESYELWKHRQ
# HttQ103 aggreg: qHTS Multiplex Assay to Identify Dual Action Probes in a Cell Model of Huntington: Aggregate Formation (GFP) | Potency, µM (top dose mostly 46.1 µM), for inactives: at the top dose activity change, negative = inhibition, most hits filed as inhibitors | 220,000 compounds, 1.1% hits | AID 1688, 2009 | PC12 HttQ103-GFP aggregates, Acumen cytometry, 40 h; note: potency is the fitted concentration of half-maximal effect; % is set by controls: 0 for no effect and ±100 for the full control effect; nearly all actives have a fitted effect of over 60% in size
#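 Quantitative HTS on tebufenozide-induced (100 nM) PC12 cells stably expressing polyQ103 Huntingtin exon 1–GFP. Reduction of bright GFP aggregates, detected by laser scanning cytometry after lysis, identified actives across the titration.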
# HTT cytoprotect: qHTS Multiplex Assay to Identify Dual Action Probes in a Cell Model of Huntington: Cytoprotection (ATP) | PC12 HTT-Q103 induced, cytoprotection, ATP luminescence, 40 h | Potency, µM (highest dose often 56.4 µM), inactives show cytoprotection (ATP increase), actives largely listed as activators | 230,000 compounds, 0.14% hits; note: potency is the fitted concentration of half-maximal effect; % of control where 0% means no effect; nearly all actives have a fitted effect of over 45% in size
#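 Compounds were screened for protection of PC12 cells against cell death after tebufenozide induction (100 nM final) of mutant Huntingtin exon 1 (Q103) fused to GFP.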
# VDR inhibitor: Inhibitors of the vitamin D receptor (VDR): qHTS | Vitamin D3 receptor (Homo sapiens), P11473 | VDR-SRC2-3 peptide fluorescence polarization, 2 h | Potency, µM, for inactives: max response, negative = inhibition, actives largely listed as inhibitors | 400,000 compounds, 0.93% hits; note: potency is the fitted concentration of half-maximal effect; % is set by controls: 0 for no effect and ±100 for the full control effect
#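 Fluorescence polarization assay measuring small-molecule disruption of VDR binding to the coregulator peptide SRC2-3. Compounds were pin-transferred (23 nl) into the reagent mix and incubated 2 h at room temperature before reading.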
# FBPA coupling cs: qHTS Assay for Inhibitors of Fructose-1,6-bisphosphate Aldolase from Giardia Lamblia: Coupling assay counterscreen; coupling enzyme system counterscreen, AmpLite Red fluorescence; activity change, negative = inhibition, % at 58.2 µM, hits read low; 290,000 compounds, 0.67% hits; in the data active = activity change below about -30%; note: % is set by controls: 0 for no effect and ±100 for the full control effect
#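 Activity here indicates interference with the coupling reaction, not aldolase inhibition. Compounds at 57.5 uM final met coupling enzymes for 10 min at RT; substrate and AmpLite Red detection followed, with a 525/598 nm fluorescence read after 20 min.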
# The depositor's hits bear a star; ? = inconclusive; · = no result shown; ! = repeats disagree; [ ] = dose if it differs, or a comment. Shown are actives, neighbours in structure and some others; about 2.3% of the full set was active somewhere. Unless noted, calls come from the whole dose curve; as a rule, active = well fitted curve in the direction sought with a large enough effect; inconclusive = small, poorly fitted or top-dose-only effect, or another doubt; inactive = no such curve, though single readings can be large; an effect the other way counts as inactive or inconclusive.
SMILES,GoLoco inh red,KDM4E inh,HttQ103 aggreg,HTT cytoprotect,VDR inhibitor,FBPA coupling cs
CCCc1[nH]nc2c1C(c1cn[nH]c1-c1ccc(F)cc1)C(C#N)=C(N)O2 (stereo unspecified),10%,6%,11µM*,0%[1.9 µM],-23%,-23
CCN(CC(=O)NCc1cccs1)C(=O)CCc1c[nH]c2ccccc12,8%,-6%,-5%,-37%,-21%,-1
COC(=O)CCC/C=C1/SCC(NC(=O)c2ccccc2)C1=O (stereo unspecified),146%,?,10%,-16%,89µM*,1
O=c1c2ccccc2sn1-c1ccccc1,18µM*,25µM*,-33%,-57%,4µM*,5
Cc1cc(/C=C(/C#N)c2nc3ccccc3[nH]2)c(C)n1-c1cc(C(=O)O)cc(C(=O)O)c1,12%,22µM*,10%,-53%,-11%,-4
CCC(=O)N1CCN(c2ccc(NC(=O)c3ccc([N+](=O)[O-])o3)cc2Cl)CC1,10%,11%,20µM*,0.63µM*,11%,-11
c1ccc2oc(-c3csc(NCC4CCCO4)n3)cc2c1 (stereo unspecified),-17%,-24%,-12%,-8%[10 µM],79µM*,1
C=CCN1CCc2c(cc(O)c(O)c2Cl)[C@H](c2ccccc2)C1,·,·,·,-3%[1.9 µM],·,·
COc1cc(CN2c3ccccc3C(=O)CS2(=O)=O)cc(OC)c1,·,·,·,·,-5%,·
COc1ccc(C2C(C(C)=O)=C(C)N=c3s/c(=C/c4ccc5c(c4)OCO5)c(=O)n32)cc1 (stereo unspecified),85%,-8%,14%,-18%[10 µM],·,-2
CN1C(N)=NC(=O)/C1=C\c1ccc(Br)cc1,·,·,·,·,-19%,4
COc1ccc(C(=O)C2CCN(C(=S)Nc3ccc(F)cc3)CC2)cc1,2%,-8%,-32%,2.5µM*,40%,-1
N#CCSc1nc(Nc2ccc3c(c2)OCO3)c2ccccc2n1,3%,-3%,25µM*,-36%,2%,0
O=C(c1cccc(F)c1)N1CCC[C@@]2(CCN(c3cccc(-c4ccccc4)c3)C2)C1,9%,·,·,23%,45µM*,-2
NC(=Nc1ccc(Cl)cc1)c1ccccc1,-3%,2%,3%,-5%[10 µM],5%,-2
CCOc1ccc(NC(=O)CN2C(=O)c3ccccc3Sc3ccc(C(=O)OC)cc32)cc1,·,·,·,·,-5%,·
Cn1c(C(=O)c2ccccc2[N+](=O)[O-])nc2ccccc21,28%,-6%,1%,-15%,9%,-30*
Cc1cc(-c2csc(NCc3ccccc3)n2)c(C)n1C,86%,28µM*,10%,-12%,50%,-8
CC(=O)c1ccc2cccc3c2c1N=CN3C,·,-2%,-6%,-23%,8%,-43*
Cc1noc(C)c1COc1ccc(C(=O)NCCc2ccc(F)cc2)cc1,·,·,·,·,-7%,·
CCN(c1ccccc1)S(=O)(=O)c1ccc(Oc2ccccc2C(C)=O)nc1,·,·,·,·,-7%,·
Cc1[nH][nH]c(=O)c1C(c1ccc(-c2ccc(C(=O)O)cc2)o1)c1c(C)[nH][nH]c1=O,-15%,?,18%,-42%,?,-63*
Cc1ccc(S(=O)(=O)Nc2c(Cl)c(Cl)c(O)c3ccccc23)cc1,·,·,·,·,·,-11
COc1cccc(-n2nnc3c(=O)n(Cc4c(F)cccc4Cl)cnc32)c1,3%,-4%,3.2µM*,-9%[0.074 µM],3%,0
COC1C=CO[C@@]2(C)Oc3c(C)c(O)c4c(O)c(c(C=NN5CCN(C)CC5)c(O)c4c3C2=O)NC(=O)/C(C)=C\C=CC(C)C(O)[C@@H](C)C(O)C(C)[C@H](OC(C)=O)C1C (stereo partly specified),5%,13µM*,4%,38%,?,-24
SMILES,GoLoco inh red,KDM4E inh,HttQ103 aggreg,HTT cytoprotect,VDR inhibitor,FBPA coupling cs
CC(C)Cn1c(N)c(C(=O)CSc2ccc3c(c2)OCCO3)c(=O)n(C)c1=O,1%,1%,2µM*,-26%,-11%,-1
COc1c(O)c(O)c2oc(-c3ccccc3)cc(=O)c2c1OC,-9%,32µM*,11%[9.22 µM],24%[10 µM],3%,3
CCNc1ccc(Br)cc(C(=O)/C=C/c2ccc(Cl)cc2Cl)c1=O,102%,-17%,30%,-13%[10 µM],79µM*,-12
COc1ccccc1NS(=O)(=O)c1cc(NC(=O)C(C)(C)C)ccc1N1CCOCC1,·,·,·,·,-22%,·
CC1Cc2ccccc2N1c1ncnc(N)c1[N+](=O)[O-] (stereo unspecified),7%,1%,0.89µM*,?,17%,-2
O=C(N/N=C/c1cn(-c2ccccc2)nc1-c1cccs1)c1ccc(Cl)cc1,6%,?,11µM*,-5%[10 µM],7%,0
CCCCOc1ccc(Cc2n[nH]c(=S)n2N)cc1,-30%,0%,-2%,-9%[10 µM],50µM*,3
COc1ccc(C#Cc2ccc3c(=O)c4ccccc4n(C)c3c2)cc1,·,·,·,·,-16%,-3
O=c1c2ccccc2nc(/C=C/c2cccnc2)n1CCc1ccccc1,0%,16µM*,-6%[9.22 µM],-9%[10 µM],-10%,-2
CN1CCN(C(CNC(=O)C(=O)Nc2cccc(Cl)c2)c2ccc3c(c2)OCO3)CC1 (stereo unspecified),·,·,·,·,13%,·
COc1cccc(CN(C(=O)c2ccc(C(C)(C)C)cc2)C2CCS(=O)(=O)C2)c1 (stereo unspecified),·,·,·,·,2%,·
COc1ccc(/C=C\C(=O)NCC(=O)N/N=C/c2ccc(O)cc2O)cc1,8%,7.1µM*,12%[9.22 µM],7%[10 µM],-14%,6
